Most compounds without a hit are left out; they make up all but 2.4% or so of the library.
CHRM1 PAM: potentiates human M1 receptor response to acetylcholine | P11229 | CHO-K1 hM1, Fluo-8 calcium fluorescence, ACh EC20; 0% = ACh EC20, 100% = maximal ACh | activation, % at 3 µM | 360,000 tested, 0.088% active; in the data active means activation above about 19%, passing the limit was not always enough
Target sequence (P11229 whole entry, looked up): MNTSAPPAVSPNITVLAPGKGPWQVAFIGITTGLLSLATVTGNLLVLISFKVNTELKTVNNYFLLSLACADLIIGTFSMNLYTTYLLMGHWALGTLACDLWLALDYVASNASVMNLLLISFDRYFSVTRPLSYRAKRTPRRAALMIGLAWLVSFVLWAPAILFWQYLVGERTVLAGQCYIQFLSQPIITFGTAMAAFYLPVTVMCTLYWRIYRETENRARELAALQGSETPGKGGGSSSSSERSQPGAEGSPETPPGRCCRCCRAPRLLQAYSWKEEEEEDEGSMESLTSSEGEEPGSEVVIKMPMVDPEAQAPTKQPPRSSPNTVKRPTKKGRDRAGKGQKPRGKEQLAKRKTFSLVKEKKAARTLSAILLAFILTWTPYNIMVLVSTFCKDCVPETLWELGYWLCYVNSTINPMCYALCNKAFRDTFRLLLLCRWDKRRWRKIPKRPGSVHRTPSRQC
CHO-K1 Ca ag: M1 agonist counterscreen hit in parental CHO-K1 cells; 360,000 tested, 0.48% active; activation, % at 3 µM; Fluo-8 calcium fluorescence; scaled to maximal ATP response, vehicle zero; in the data active means activation above about 15%;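 further: untransfected CHO-K1 host cells lacking M1 receptor as counterscreen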
CHO-K1 Ca PAM: M1 PAM counterscreen hit in parental CHO-K1 cells. ATP EC20, Fluo-8 calcium fluorescence; 0% at ATP EC20, 100% at ATP max. activation, % at 3 µM. 360,000 tested, 0.02% active. AID 602247;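 active means activation above the run cutoff, the mean activation of all test compounds plus 3 SD, cut at about 40% in these data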;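 further: peak over basal fluorescence ratio in a 140 s read after ATP addition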
M1 antag: antagonists of human M1 muscarinic receptor | CHO-K1 hM1, Fluo-8 calcium fluorescence, ACh EC80 antagonist | inhibition, % at 3 µM | 360,000 tested, 1.3% active;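 active means percent inhibition above its own plate's cutoff, namely the mean of that plate's compound wells plus 3 SD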;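 further: peak over basal fluorescence ratio during 140 s after agonist addition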
CHO-K1 Ca antag: counter-screen for M1 antagonists: effect in parental CHO-K1 cells | ATP-induced calcium, Fluo-8 fluorescence | inhibition, % at 3 µM | 360,000 tested, 0.6% active;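 active means inhibition above a per-plate cutoff, the plate's mean sample inhibition plus 3 SD, cut at about 24% in these data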
CHRM1 agonist: human M1 muscarinic receptor agonism; CHO-K1 hM1, Fluo-8 calcium fluorescence, agonist mode; 0% DMSO, 100% acetylcholine EC100; activation, % at 3 µM; P11229; 360,000 tested, 0.33% active;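 active means activation above the run's mean compound activation plus 3 SD, cut at about 16% in these data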;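 further: peak over basal fluorescence ratio within a 140 s kinetic read after compound addition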
A number is an active result; n = inactive; x = no result given.

SMILES | CHRM1 PAM | CHO-K1 Ca ag | CHO-K1 Ca PAM | M1 antag | CHO-K1 Ca antag | CHRM1 agonist
Cn1c(=O)n(CC(=O)N2CCC3(CC2)OCCO3)c(=O)c2ccccc21 | 25.4 | n | n | n | n | n
Nc1ccc2ccc3cccc[n+]3c2c1 | n | 32.3 | n | n | n | n
COc1ccc(OC(=O)N(C)C[C@@H]2OCc3ccccc3-c3c(n(C)c4ccccc34)C(=O)N([C@H](C)CO)C[C@@H]2C)cc1 | n | n | n | n | n | n
CC(CC(C)(C)N1CC1)=NNC(=O)Nc1cccc2ccccc12 | n | n | n | n | n | n
Nc1c2c(nc3sc4c(c13)CCCC4)CCCCC2 | n | n | n | 35.9 | n | n
COC(=O)C1=C(c2ccc(OC)c(OC)c2)C[C@@H]2CC[C@H]1N2C(=O)NCCCOC(C)C | n | n | n | n | n | n
CCOC(=O)CNC(=O)N1Cc2ccccc2-n2nncc2C1 | n | n | n | n | n | n
Cc1cc(-c2ccccc2)cc(-c2ccccc2)[n+]1CCc1ccccc1 | n | n | n | 60 | n | n
NC(Cc1ccc(O)cc1)C(=O)NN=Cc1ccc(N(CCCl)CCCl)cc1 (stereo unspecified) | n | n | n | n | n | n
O=C(c1cc2cc(Cl)ccc2[nH]1)N1CCC2(CC1)OCCO2 | n | n | n | n | n | n
CN1CC(C(=O)c2cccs2)C(c2ccc(Cl)cc2)C1 (stereo unspecified) | n | 21 | n | n | n | n
Cc1ccc2c(c1)C1C[N+](C)(CC(=O)c3ccc(Cl)cc3Cl)CCC1N2C(=O)c1ccc(F)cc1 (stereo unspecified) | n | n | n | 34.0 | n | n
C[C@@H]1CN([C@@H](C)CO)C(=O)CCCn2cc(nn2)CO[C@H]1CN(C)C(=O)Oc1ccc2ccccc2c1 | n | n | n | n | n | n
CCCCCCn1c(O)c(C=NCCN2CCOCC2)c(=O)[nH]c1=O | n | 17.2 | n | n | n | n
COC(=O)C1=C(c2ccc(Cl)c(C(F)(F)F)c2)C[C@@H]2CC[C@H]1N2C(=O)NCCO | n | n | n | n | n | n
C[N+](C)(C)Cc1ccccc1 | n | n | n | n | n | 76
CCOC(=O)[C@]12Cc3cc(C)ccc3[C@H]1N(Cc1ccccc1)C(=O)c1cc(F)c(F)cc12 | x | n | n | x | n | x
CCN(CC)CCCOC(=O)C(OC)(c1ccccc1)c1ccccc1 | n | n | n | 99 | n | n
Cc1ccccc1NC(=O)N1Cc2ccccc2-n2nncc2C1 | n | n | n | n | n | n
COc1cc(C)c(CNCCc2c[nH]c3ccccc23)cc1C | n | 16 | n | n | n | n
N#CC(c1cccnc1)N1CCOCC1 (stereo unspecified) | n | n | n | n | n | n
CCOC(C(=O)OCCC[N+](C)(CC)CC)(c1ccccc1)c1ccccc1 | n | n | n | 98 | n | n
O=C(Nc1ccncc1)c1cccn(Cc2ccccc2)c1=O | n | 31.9 | n | n | n | n
COc1ccc(-c2cc(-c3ccccc3)[n+](C)c(-c3ccccc3)c2)cc1 | n | n | n | n | n | n
Cc1ccccc1-c1ccc2c(c1)C1c3c(-c4ccccc4)nnn3-c3ccccc3C(=O)N1CC2 (stereo unspecified) | n | n | n | n | n | n
SMILES | CHRM1 PAM | CHO-K1 Ca ag | CHO-K1 Ca PAM | M1 antag | CHO-K1 Ca antag | CHRM1 agonist
CCC(CO)(C(=O)OC1CC2CCC(C1)N2C)c1ccccc1 (stereo unspecified) | n | n | n | 101 | n | n
O=[N+]([O-])c1cc(Cl)c(O)c(-[n+]2c(-c3ccccc3)cc(-c3ccccc3)cc2-c2ccccc2)c1 | n | n | n | n | n | n
O=C1Nc2ccccc2C(c2ccccc2)=NC1O (stereo unspecified) | n | n | n | n | n | n
C[C@]12CCC3C(CC[C@@H]4C[C@@H](O)CC[C@]34C)C1CC[C@@H]2O (stereo partly specified) | n | n | n | n | n | n
CCOC(=O)c1cccc(C2=C(CNC(=O)c3nccs3)[C@H]3CC[C@@H](C2)N3Cc2ccccc2)c1 | n | n | n | n | n | n
CCn1cc(CN2CCCC(C(=O)c3cccc(OC)c3)C2)c(C)n1 (stereo unspecified) | n | n | n | 50 | n | n
C[C@]12CCC3C(CC[C@H]4C[C@@H](O)CC[C@]34C)C1CC[C@@H]2N (stereo partly specified) | n | 18.6 | n | n | n | n
COc1ccc(-n2nnnc2C(CCSC)N2CCC(n3c(=O)[nH]c4ccccc43)CC2)cc1 (stereo unspecified) | n | n | n | n | n | n
O=C1C(Br)C2CCC1C2C(=O)O (stereo unspecified) | n | n | n | n | n | n
O=C(NCC1=C(c2ccc3ccccc3c2)C[C@@H]2CC[C@H]1N2Cc1ccco1)c1ccc([N+](=O)[O-])cc1 | n | n | n | 43.2 | n | n
CC(=O)O[C@H]1CC[C@@]2(C)[C@H](C1)C(=O)C[C@H]1[C@@H]3CC[C@@H]4[C@@H](CN5C[C@@H](C)CC[C@H]5[C@@]4(C)O)[C@@H]3C[C@@H]12 | n | n | n | 100 | n | n
Cc1ccccc1C(O)(Cc1ccccc1)C1CN2CCC1CC2 (stereo unspecified) | n | n | n | 98 | n | n
CN1CCC(N(C)c2nc(-c3ccc([N+](=O)[O-])cc3)nc3ccccc23)CC1 | n | n | n | n | n | n
O=C(c1ccc(C(F)(F)F)cc1)C1CCCN(Cc2ccncc2)C1 (stereo unspecified) | n | n | n | n | n | n
CCCC1(CC(C)CC)C(=O)NC(=O)NC1=O (stereo unspecified) | n | n | n | n | n | n
O=C1CN=C(c2ccc(Cl)cc2)c2oc3ccccc3c2N1 | n | n | n | n | n | 17.8
O=C(c1cc(=O)[nH]c2ccc(Br)cc12)N1CCC2(CC1)OCCO2 | n | n | n | n | 26 | n
O=C1NC(=O)N(c2cccc(Cl)c2)C(=O)/C1=C\c1ccc(Sc2nc3ccccc3[nH]2)o1 | n | 27 | n | n | n | 24
CN(CC1COc2ccccc2O1)c1nc(-c2cccnc2)nc2ccccc12 (stereo unspecified) | n | n | n | 30.0 | n | n
CN1CCc2c(C#N)c(Cl)nc(Cl)c2C1 | n | n | n | n | 32 | n
Clc1ccc(OCC#CCN2CCCC2)cc1 | n | n | n | 32.3 | n | n
O=c1[nH]c2ccccc2n1C1CCN(C(c2ccccc2OC(F)(F)F)c2nnnn2-c2ccc3c(c2)OCCO3)CC1 (stereo unspecified) | n | 20 | n | n | n | n
